Assay results from PubChem BioAssay.
Unmarked numbers belong to inactive results. Activity calls are given as the source filed them.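 How the source made its calls, unless noted: active means mean inhibition above 46.5%, the solvent-only control mean plus 3 SD; inactive means the rest.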

System: transactivating tegument protein VP16 (Human herpesvirus 1)
Experiment: VP16 transactivation reporter inhibitors, counter-screen for SRC2 inhibitor project, cell-based, luminescence, single concentration (AID 652007; in the data active means inhibition above about 36%)
Details: cell-based VP16 transactivation luciferase reporter, at 8.9 µM, stronger effect = higher value

| SMILES | inhibition [%] |
| --- | --- |
| O=S(=O)(Nc1ccc2c(c1)OCCO2)c1cccc2nsnc12 | -9.03 |
| Cc1cc(Nc2cccc(Cl)c2)nc(NCc2ccccc2)n1 | -3.2 |
| CCOC(=O)C1CCN(C(=O)c2ccc(OCC(=O)Nc3cccc(C(F)(F)F)c3)c(OC)c2)CC1 | 24.1 |
| CC(C)(C)c1cc(/C=N/O)cc(C(C)(C)C)c1O | -7.33 |
| CCn1ccnc1CN(C)Cc1cn[nH]c1-c1ccc(F)cc1F | -19.6 |
| O=C(Nc1ccc2c(c1)OCCO2)C(c1cc2ccccc2o1)N1CCN(c2ccc(F)cc2)CC1 (stereo unspecified) | -43.1 |
| Cc1cc(NC(=O)Cc2ccccc2)c2ccccc2n1 | 9.96 |
| CN(C)S(=O)(=O)N1CCC(Oc2cccc(C(=O)NC3CCCCC3)c2)CC1 | 4.19 |
| Cc1ccc(-c2nnc(SCC(=O)Nc3ccccc3F)o2)cc1 | 19.4 |
| O=C(Nc1ccc(OCc2ccccc2Cl)cc1)c1cccnc1 | 27 |
| Cc1ccc(-c2cc(C(=O)NCCCN3CCOCC3)no2)cc1 | -12.9 |
| O=C1CCC2S/C(=C/Nc3ccc(C(F)(F)F)cc3)C(=O)N12 (stereo unspecified) | 3.33 |
| C=CCNc1ncnc2ccc(Br)cc12 | 1.3 |
| Cc1ccc(OCC(=O)NC(=S)Nc2ccccn2)c(Br)c1 | 20.5 |
| CC(=O)Nc1ccc(OCC(=O)Nc2ccc(Cl)c(S(=O)(=O)N3CCOCC3)c2)cc1 | -7.09 |
| CC1CCN(c2ccc(-c3cccc(NC(=O)C(F)(F)F)c3)nn2)CC1 | -9.14 |
| COc1ccccc1NS(=O)(=O)c1cccc(NC(=O)c2cncc(Br)c2)c1 | 14.8 |
| Cc1noc(/C=C/c2ccco2)c1S(=O)(=O)N1CCC(C(=O)Nc2ccc(Cl)cn2)CC1 | 17.2 |

Target: Nuclear receptor coactivator 2 (Homo sapiens) (UniProt Q15596)
Experiment: SRC2 coactivator transcriptional activity inhibitors, confirmation, cell-based, luminescence, HEK293, triplicate (AID 652008);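 further: 0% = DMSO-treated cells and 100% = Gossypol at 36 µM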
Details: HEK293 GAL4-SRC2 luciferase reporter, at 8.9 µM, stronger effect = higher value

Nuclear receptor coactivator 2 (Homo sapiens), sequence (Q15596 whole entry, looked up): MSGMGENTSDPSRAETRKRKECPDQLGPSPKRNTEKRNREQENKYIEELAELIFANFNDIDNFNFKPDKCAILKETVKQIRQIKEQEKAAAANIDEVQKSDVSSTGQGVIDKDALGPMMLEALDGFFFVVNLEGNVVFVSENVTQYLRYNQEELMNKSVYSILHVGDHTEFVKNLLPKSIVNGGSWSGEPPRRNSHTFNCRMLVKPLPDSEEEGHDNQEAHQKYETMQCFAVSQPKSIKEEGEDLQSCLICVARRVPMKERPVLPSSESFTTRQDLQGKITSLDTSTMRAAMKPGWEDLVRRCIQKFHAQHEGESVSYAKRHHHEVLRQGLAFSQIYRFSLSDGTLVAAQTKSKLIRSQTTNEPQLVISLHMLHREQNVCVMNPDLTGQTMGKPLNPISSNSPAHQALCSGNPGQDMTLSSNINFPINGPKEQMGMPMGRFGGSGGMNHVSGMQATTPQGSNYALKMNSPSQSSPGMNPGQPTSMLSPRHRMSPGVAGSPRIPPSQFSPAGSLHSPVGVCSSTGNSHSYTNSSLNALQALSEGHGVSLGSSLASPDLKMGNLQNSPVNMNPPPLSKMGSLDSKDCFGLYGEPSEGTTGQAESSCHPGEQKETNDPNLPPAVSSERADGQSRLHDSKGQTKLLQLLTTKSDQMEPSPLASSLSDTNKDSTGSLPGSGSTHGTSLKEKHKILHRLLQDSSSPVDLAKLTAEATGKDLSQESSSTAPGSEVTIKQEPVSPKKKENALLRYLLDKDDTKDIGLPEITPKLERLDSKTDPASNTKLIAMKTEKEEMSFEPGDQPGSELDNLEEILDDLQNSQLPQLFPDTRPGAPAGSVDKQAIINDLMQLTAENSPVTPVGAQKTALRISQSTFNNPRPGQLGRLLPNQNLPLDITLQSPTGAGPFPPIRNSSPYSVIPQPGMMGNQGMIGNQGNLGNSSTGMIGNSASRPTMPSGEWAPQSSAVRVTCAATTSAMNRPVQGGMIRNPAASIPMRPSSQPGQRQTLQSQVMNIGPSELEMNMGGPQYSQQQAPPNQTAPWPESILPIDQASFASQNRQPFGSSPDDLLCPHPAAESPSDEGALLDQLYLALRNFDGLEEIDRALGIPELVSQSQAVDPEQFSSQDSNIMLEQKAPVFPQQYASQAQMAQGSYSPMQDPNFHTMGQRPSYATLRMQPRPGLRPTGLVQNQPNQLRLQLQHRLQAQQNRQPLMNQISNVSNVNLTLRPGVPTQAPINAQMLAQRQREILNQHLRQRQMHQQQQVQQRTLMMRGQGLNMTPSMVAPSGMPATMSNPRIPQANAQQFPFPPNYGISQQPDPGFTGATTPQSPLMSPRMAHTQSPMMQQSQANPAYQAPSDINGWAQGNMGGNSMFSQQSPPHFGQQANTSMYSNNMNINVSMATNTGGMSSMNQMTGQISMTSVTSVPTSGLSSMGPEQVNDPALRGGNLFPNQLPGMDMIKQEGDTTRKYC

| SMILES | inhibition |
| --- | --- |
| O=S(=O)(Nc1ccc2c(c1)OCCO2)c1cccc2nsnc12 | 44% |
| Cc1cc(Nc2cccc(Cl)c2)nc(NCc2ccccc2)n1 | 13.1% |
| CCOC(=O)C1CCN(C(=O)c2ccc(OCC(=O)Nc3cccc(C(F)(F)F)c3)c(OC)c2)CC1 | 45.3% |
| CC(C)(C)c1cc(/C=N/O)cc(C(C)(C)C)c1O | 9.3% |
| CCn1ccnc1CN(C)Cc1cn[nH]c1-c1ccc(F)cc1F | 10.5% |
| O=C(Nc1ccc2c(c1)OCCO2)C(c1cc2ccccc2o1)N1CCN(c2ccc(F)cc2)CC1 (stereo unspecified) | 28.6% |
| Cc1cc(NC(=O)Cc2ccccc2)c2ccccc2n1 | 24.6% |
| CN(C)S(=O)(=O)N1CCC(Oc2cccc(C(=O)NC3CCCCC3)c2)CC1 | 13.4% |
| Cc1ccc(-c2nnc(SCC(=O)Nc3ccccc3F)o2)cc1 | 60% (active) |
| O=C(Nc1ccc(OCc2ccccc2Cl)cc1)c1cccnc1 | 52.2% (active) |
| Cc1ccc(-c2cc(C(=O)NCCCN3CCOCC3)no2)cc1 | 53.2% (active) |
| O=C1CCC2S/C(=C/Nc3ccc(C(F)(F)F)cc3)C(=O)N12 (stereo unspecified) | 66.4% (active) |
| C=CCNc1ncnc2ccc(Br)cc12 | 42.1% |
| Cc1ccc(OCC(=O)NC(=S)Nc2ccccn2)c(Br)c1 | 37.7% |
| CC(=O)Nc1ccc(OCC(=O)Nc2ccc(Cl)c(S(=O)(=O)N3CCOCC3)c2)cc1 | 19.6% |
| CC1CCN(c2ccc(-c3cccc(NC(=O)C(F)(F)F)c3)nn2)CC1 | 60% (active) |
| COc1ccccc1NS(=O)(=O)c1cccc(NC(=O)c2cncc(Br)c2)c1 | 21% |
| Cc1noc(/C=C/c2ccco2)c1S(=O)(=O)N1CCC(C(=O)Nc2ccc(Cl)cn2)CC1 | 24.2% |
